Test results: PubChem BioAssay (NCI)
Compounds without any hit were thinned out: in the full panel of roughly 83,000, 20% have a hit.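 Assay: single dose, 48 h. Readout: percent growth (0 = no net growth; negative = cell death). Active: <10.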 Active and inactive are the calls of the source.

How the values were obtained:
Test in all cases: NCI-60 one-dose screen, 48 h (100 = growth as untreated, 0 = no growth, -100 = all killed)
Settings in all cases: 10 µM
[1] = tested on: DU-145 prostate
[2] = tested on: K-562 leukemia
[3] = tested on: MALME-3M melanoma
[4] = tested on: MDA-MB-231 breast
[5] = tested on: RXF 393 renal
[6] = tested on: SF-268 CNS
[7] = tested on: SF-295 CNS
[8] = tested on: SF-539 CNS
[9] = tested on: UACC-257 melanoma
[10] = tested on: M14 melanoma
[11] = tested on: HCT-15 colon
[12] = tested on: HT29 colon
[13] = tested on: SNB-75 CNS
[14] = tested on: SNB-19 CNS
[15] = tested on: U251 CNS
[16] = tested on: PC-3 prostate
[17] = tested on: SK-MEL-5 melanoma
[18] = tested on: UACC-62 melanoma
[19] = tested on: LOX IMVI melanoma
[20] = tested on: SK-MEL-28 melanoma

Measured: growth

N/C(=N\O)c1cn(C2OC(CO)C(O)C2O)c2ncnc(N)c12 (stereo not given)
inactive: [14] 16.5% | [15] 10.7%
active: [1] 0.144% | [2] 7.52% | [3] -78.3% | [4] 5.86% | [5] -9.98% | [6] 9.34% | [7] -16.7% | [8] 1.24% | [9] -23.8% | [10] -28.3% | [11] 7.46% | [12] 7.04% | [13] -7.06% | [16] 4.66% | [17] -43% | [18] -68.2% | [19] -63.2% | [20] -53.3%

COc1cc(CSc2nc3ccc(Cl)cc3c(=O)n2-c2ccccc2)cc(OC)c1OC
inactive: [1] 92.9% | [2] 38.2% | [3] 76.5% | [4] 63% | [5] 68.9% | [6] 77.7% | [7] 84.2% | [8] 78.9% | [9] 89.7% | [10] 93.2% | [11] 52.5% | [12] 67% | [13] 75.8% | [14] 80.6% | [15] 88.6% | [16] 73.2% | [17] 81.3% | [18] 64.1% | [19] 79.3% | [20] 103%

Cc1cc(O)c(C2=NN(c3ccc(S(N)(=O)=O)cc3)C(c3ccc(N(C)C)cc3)C2)c(C)c1Cl (stereo not given)
active: [7] 6.34%
inactive: [1] 75.2% | [2] 25% | [3] 157% | [4] 103% | [5] 93.4% | [6] 72.1% | [8] 91.6% | [9] 97.6% | [10] 89.3% | [11] 80.5% | [12] 52.7% | [13] 78.7% | [14] 107% | [15] 78.3% | [16] 13.6% | [17] 79.6% | [18] 64.8% | [19] 82.8% | [20] 90.2%

COc1cccc(-c2nnc(COc3ccc(-c4nc5ccccc5[nH]4)cc3OC)o2)c1
inactive: [1] 98.9% | [2] 55.5% | [3] 89.9% | [4] 91.7% | [5] 104% | [6] 103% | [7] 101% | [8] 104% | [9] 109% | [10] 103% | [11] 78.3% | [12] 96.1% | [13] 109% | [14] 98.1% | [15] 97% | [16] 97.7% | [17] 67.4% | [18] 95.1% | [19] 104% | [20] 98.1%

Oc1cc(O)c(Br)cc1Br
inactive: [1] 107% | [2] 97.5% | [3] 120% | [4] 112% | [5] 110% | [6] 100% | [7] 98.7% | [8] 96.4% | [9] 102% | [10] 92.9% | [11] 101% | [12] 98.1% | [13] 95.7% | [14] 102% | [15] 99.7% | [16] 87.9% | [17] 97.7% | [18] 101% | [19] 94% | [20] 111%

O=S(=O)(NCl)c1ccccc1
inactive: [1] 106% | [2] 97.3% | [3] 97.5% | [4] 115% | [5] 109% | [6] 99.9% | [7] 94.3% | [8] 106% | [9] 103% | [10] 107% | [11] 102% | [12] 106% | [13] 84.3% | [14] 104% | [15] 95.9% | [16] 99.1% | [17] 103% | [18] 106% | [19] 97.1% | [20] 97.1%

COc1ccc(-c2ccc(-c3ccc(C(=N)N)c(F)c3)s2)cc1
active: [1] -97.8% | [2] -70.2% | [3] -62% | [4] -89% | [5] -80.4% | [6] -89.8% | [7] -87.5% | [8] -93.7% | [9] -87.1% | [10] -83.5% | [11] -78.9% | [12] -90% | [13] -98.9% | [14] -89.6% | [15] -95.1% | [16] -88.6% | [17] -93.9% | [18] -88.9% | [19] -84.3% | [20] -91.5%

Cc1nc(Nc2nc3ccccc3o2)nc(-c2cccc([N+](=O)[O-])c2)c1C(=O)Nc1ccc(F)c(Cl)c1
inactive: [1] 18.6% | [5] 29.4% | [6] 11.9% | [8] 25.7% | [10] 15.6% | [11] 15.5% | [13] 17.8% | [14] 11.7% | [18] 17.1% | [20] 13.2%
active: [2] 4.49% | [3] 6.18% | [4] -17.4% | [7] -40.7% | [9] -11.3% | [12] 6.31% | [15] 3.14% | [16] 6.84% | [17] 0.624% | [19] 0.0269%

CCOC(=O)C1=C(Nc2ccc(OC)cc2)C(N)=NC1=N
inactive: [1] 44.1% | [2] 19% | [3] 31.9% | [4] 67.5% | [5] 46.7% | [6] 60% | [7] 54.8% | [8] 25% | [9] 44.9% | [10] 27.3% | [11] 22% | [12] 11.7% | [13] 51.9% | [14] 66.8% | [15] 51.7% | [16] 40.5% | [17] 21.5% | [18] 30.4% | [19] 52% | [20] 67.3%

O=C(N/N=C\c1cc(Cl)ccc1O)c1ccncc1
inactive: [1] 48.3% | [2] 39.1% | [3] 80% | [4] 56% | [5] 57.4% | [6] 37.5% | [7] 77.2% | [8] 63.6% | [9] 53.7% | [10] 47.6% | [11] 26.3% | [12] 65.4% | [13] 74.2% | [14] 62% | [15] 43.9% | [16] 61% | [17] 37% | [18] 46.2% | [19] 30.9% | [20] 64.5%

CS(=O)(=O)Nc1ccc(OCc2nnc(-c3ccc(Cl)cc3)o2)c(F)c1
inactive: [1] 101% | [2] 100% | [3] 111% | [4] 85.7% | [5] 108% | [6] 98.9% | [7] 94.1% | [8] 85.1% | [9] 99.6% | [10] 99.3% | [11] 88% | [12] 105% | [13] 82.7% | [14] 93.5% | [15] 99% | [16] 91% | [17] 92.3% | [18] 83.7% | [19] 82.9% | [20] 102%

O=S(=O)(O)C1(O)CCCCC1
inactive: [1] 54.1% | [2] 85.3% | [3] 86.9% | [4] 84.4% | [5] 89.4% | [6] 104% | [7] 82.5% | [8] 84% | [9] 102% | [10] 91.2% | [11] 87.3% | [12] 59% | [13] 82.3% | [14] 87.8% | [15] 99.3% | [16] 77.6% | [17] 92.9% | [18] 96.8% | [19] 97.7% | [20] 102%

O=C(NC1CCCC1)c1ccc(N2CCC(NCc3cccc(C(F)(F)F)c3)CC2)cc1
inactive: [1] 91.2% | [2] 38% | [3] 70.3% | [4] 78.1% | [5] 79.1% | [6] 90.3% | [7] 96.3% | [8] 97.6% | [9] 91.3% | [10] 77.5% | [11] 77.8% | [12] 36.7% | [13] 85.3% | [14] 105% | [15] 82.9% | [16] 83.3% | [17] 79.5% | [18] 104% | [19] 89.7% | [20] 108%

CCC(CCNc1cc(OC)cc2cccnc12)CN1C(=O)c2ccccc2C1=O (stereo not given)
inactive: [1] 118% | [2] 101% | [3] 132% | [4] 96% | [5] 117% | [6] 98.7% | [7] 106% | [8] 106% | [9] 119% | [10] 117% | [11] 93.1% | [12] 105% | [13] 84% | [14] 103% | [15] 102% | [16] 89.2% | [17] 105% | [18] 97.5% | [19] 90.6% | [20] 117%

COc1nc2c(c(=O)[nH]1)C(c1ccc(Oc3ccnc4cc(Cl)ccc34)c(OC)c1)C=C(c1cc(OC)c(OC)c(OC)c1)N2 (stereo not given)
inactive: [1] 95.1% | [2] 87.8% | [3] 109% | [4] 80.8% | [5] 106% | [6] 103% | [7] 99.1% | [8] 108% | [9] 92.2% | [10] 98.8% | [11] 98.8% | [12] 89.8% | [13] 91.9% | [14] 89.1% | [15] 97.4% | [16] 87.2% | [17] 95.1% | [18] 95.9% | [19] 95.5% | [20] 116%

COc1ccc(-c2nc(-c3nc4ccc(OC)cc4[nH]3)c3ccccn23)cc1
inactive: [1] 71.9% | [2] 25.5% | [3] 104% | [4] 83% | [5] 75.7% | [6] 57.5% | [7] 52% | [8] 90.2% | [9] 92.9% | [10] 77.5% | [11] 59.7% | [12] 58.6% | [13] 57% | [14] 85.5% | [15] 61.6% | [16] 35% | [17] 59% | [18] 79% | [19] 71.1% | [20] 98.1%
